In ChEMBL document CHEMBL3433997, “St. Jude Leishmania screening dataset” (2016) one finds inhibition data, which are given here for 14 compounds.

In the experiment the target is Glucose transporter (Leishmania mexicana) (UniProt O61059). Kind of experiment: ST_JUDE_LEISH: Cytotoxicity at 2uM final concentration against transgenic Leishmania Mexicana promastigotes LmGT2 that are glucose transport deficient and complemented with the L. Mexicana glucose transporter 2. Activity is measured by DNA content using SYBR green in vitro. It is filed as functional.
The inhibition is the relative decrease from the control value, in per cent. For `Cc1ccccc1CCNC(=O)c1cnc(N2CCN(c3ccncc3)CC2)c(Cl)c1`, the inhibition came to 84.2%.

In the case of `c1ccc(CN2CCCN(c3ccc4c(c3)CCN(Cc3ccc(-c5ncc[nH]5)cc3)CC4)CC2)cc1`, the inhibition was found to be 0.68%.

Take `Cc1cc(N/N=C/c2cccc([N+](=O)[O-])c2)c2ccccc2n1`: the inhibition worked out at 4.98%.

`Cc1cc(OCCCN2CCC(NS(=O)(=O)c3cccc(Br)c3)C2)c2ccccc2n1` (centres undefined): the inhibition was found to be 1.56%.

As for `Cc1noc(C)c1-c1cccc(CNCc2cccc(-c3cccc(-c4nc5ccccc5[nH]4)c3)c2)c1`, the inhibition was 0.09%.

For the compound `COc1ccc2c(c1)CCCC2NCCCCNC(=O)c1ccc(NC(=O)c2ccc(Cl)cc2)cc1` (centres undefined), the inhibition worked out at 0.82%.

Regarding `CN(Cc1cccc(C#N)c1)C1CCN(c2cc(NC(=O)c3ccc(F)cc3)ccn2)CC1`, the inhibition amounted to 4.06%.

Consider `CC(=O)c1cccc2[nH]c(C(=O)NC3CCC(CCN4CCc5ccc(C#N)cc5C4)CC3)cc12` (centres undefined), for which the inhibition amounted to 2.51%.

For `Cc1noc(C)c1-c1ccc2c(Nc3ccc(Cl)cc3)c(C(N)=O)cnc2c1`, the inhibition was 12.9%.

As to `COc1ccc2nccc(N(C)CC3(O)CCN(CC(O)c4ccc5c(c4)NC(=O)CS5)CC3)c2n1` (centres undefined), the inhibition was -0.26%.

As for `FC(F)(F)c1cccc(Nc2nc(-c3ccccc3)nc3ncccc23)c1`, the inhibition came to 3.04%.

For `CCN(CC)Cc1cccc(-c2cc3c(-c4ccc(C(=O)O)c(C(C)C)c4)ccnc3[nH]2)c1OC`, the inhibition was determined as 7.3%.

With `Fc1ccc(Nc2nnc(CNC3CCN(Cc4ccc(Cl)c(Cl)c4)CC3)[nH]2)cc1`, the inhibition is -0.83%.

Regarding `CCOc1ccc(C2CCN(CCN3CCC(NC(=O)c4ccc(-c5ccc(C(F)(F)F)cc5)cc4)CC3)CC2)c(OCC2CC2)c1`, the inhibition amounted to 2.81%.
